The text below walks through data of PubChem BioAssay (NCI).

About 83,000 compounds went through this panel and 20% of them were active in at least one assay; those are over-represented in the sample as a whole.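 Treatment: one concentration, 48 hours, 96-well format. Scoring: percent growth, with anything below 10 considered active.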 A number with no mark means an inactive call. Active and inactive are the calls of the source.

Assay in all cases: NCI-60 one-dose screen, 48 h (100 = growth as untreated, 0 = no growth, -100 = all killed)
Settings in all cases: 10 µM unless noted

In experiment [1] the test system is SK-MEL-2 melanoma.
In experiment [2] the test system is EKVX NSCLC.
In experiment [3] the test system is SN12C renal.
The test system of experiment [4] is UO-31 renal.
For experiment [5], the system named is TK-10 renal.
Experiment [6] has as its system ACHN renal.
In experiment [7] the test system is CAKI-1 renal.
Experiment [8] deals with A498 renal.
Experiment [9] concerns CCRF-CEM leukemia.
Experiment [10] concerns MOLT-4 leukemia.
The test system of experiment [11] is OVCAR-8 ovarian.
Experiment [12] relates to OVCAR-5 ovarian.
In experiment [13] the test system is OVCAR-4 ovarian.
Experiment [14] has as its system SK-OV-3 ovarian.
Experiment [15] relates to IGROV1 ovarian.
Experiment [16] deals with OVCAR-3 ovarian.
Experiment [17] has as its system HS 578T breast.
Experiment [18] deals with NCI/ADR-RES ovarian.
Experiment [19] concerns SR leukemia.
Experiment [20] has as its system RPMI-8226 leukemia.

For `CC(C)(C)CC(C)(C)Nc1c(-c2ccncc2)nc2cnccn12`, the growth in experiment [1] is 106%; in experiment [2], 93.1%; in experiment [3], 102%; in [4] it was 86.7%; in experiment [5], 99.2%; in experiment [6], 87.7%. Moreover, the growth in experiment [7] is 80.6%; in experiment [8], 90.9%; in experiment [9] it was 91.6%; in experiment [10], 94.1%; in experiment [11], 95.6%; in experiment [12] it was 93.7%. For the same molecule, the growth in experiment [13] is 84%; in [14], 92.8%; in experiment [15] it was 99.8%; in experiment [16], 102%; in experiment [17], 92.2%; in [18] it was 99.5%.
Regarding `CC1(C)CC(=O)C2=C(C1)N(c1ccc(OC(F)(F)F)cc1)C(N)=C(C#N)C2c1ccc(Cl)cc1` (stereo not drawn), the growth is 90.7% in experiment [1]; 84.6% in experiment [2]; 80% in [3]; 89.9% in experiment [4]; 89.7% in experiment [5]; 71.4% in [6]. Further, the growth in [7] is 60.8%; in experiment [8], 94.4%; in experiment [9] it was 96.5%; in experiment [10], 95.4%; in experiment [11], 56.2%; in [12], 91%. Moreover, the growth was 85% in experiment [13]; 62.7% in experiment [14]; 90.3% in [15]; 94.5% in experiment [16]; 65.5% in experiment [17]; 87.6% in [18].
As for `COc1cc(C2CC(c3cc(OC)c(OCCCOc4ccc(-n5c(/C=C/c6ccccc6)nc6ccccc6c5=O)cc4)c(OC)c3)=NO2)cc(OC)c1OC` (stereo not drawn), the growth in experiment [1] was 92.3%; in experiment [2], 118%; in [3], 127%; in [4], 86.7%; in experiment [5], 139%; in experiment [6], 91.3%. Also, the growth in experiment [7] is 115%; in experiment [8], 123%; in experiment [9] it was 76.6%; in [10], 86%; in experiment [11], 104%; in [12] it was 105%. Besides, the growth was 87% in experiment [13]; 114% in experiment [14]; 118% in [16]; 108% in [17]; 107% in experiment [18].
For the molecule `COc1cccc(-c2nn(-c3ccccc3)cc2-c2ccnc(NCCNC(=O)Nc3ccc(Cl)c(Cl)c3)c2)c1`, the growth in experiment [1] was -12.1% (active); in [2] it was 46.3%; in experiment [3], 11.5%; in experiment [4], -13.1% (active); in [5], 40.2%; in experiment [6] it was 14.6%. For the same molecule, the growth in [7] was 24.5%; in experiment [8], -9.43% (active); in experiment [9], 8.1% (active); in experiment [19], -26.4% (active); in experiment [20] it was 11.9%; in [11], 7.05% (active). The growth in experiment [12] is 41.7%; in [13], 36.4%; in experiment [14], 9.85% (active); in experiment [15], 44%; in experiment [16], -6.87% (active); in [17] it was -22.1% (active).
Take `O=[N+]([O-])c1ccc(OCCO)cc1`: the growth in [1] is 105%; in experiment [2], 92.8%; in experiment [3], 101%; in experiment [4] it was 86.2%; in experiment [5], 117%; in experiment [6], 104%. The growth in [7] was 93.1%; in experiment [8] it was 90.6%; in [9], 96.2%; in experiment [19] it was 139%; in experiment [20] it was 101%; in experiment [11], 98.7%. For the same molecule, the growth is 97.1% in experiment [12]; 102% in experiment [13]; 103% in experiment [14]; 105% in experiment [15]; 99.9% in experiment [16]; 99.5% in experiment [17]. The growth in [18] was 97.8%.
Turning to `O=C(Nc1ccccc1-c1nc2ccccc2c(=O)[nH]1)c1cc2ccccc2[nH]1`, the growth in experiment [1] is 96.4%; in experiment [2] it was 78.9%; in [3] it was 94.7%; in experiment [4] it was 63.6%; in [5], 111%; in experiment [6] it was 86.7%. For the same molecule, the growth in [7] was 81.8%; in [8] it was 119%; in [9], 97.4%; in experiment [10], 95.6%; in experiment [11] it was 87.4%; in experiment [12] it was 95.3%. Further, the growth was 105% in experiment [13]; 78.4% in experiment [14]; 69.2% in [15]; 102% in experiment [16]; 85.8% in experiment [17]; 98.1% in experiment [18].
As for `O=c1c2cc(F)ccc2sc2c(Nc3cccnc3)nc3ccccc3c12`, the growth was 109% in [1]; 83.2% in experiment [2]; 93.4% in experiment [3]; 79.7% in [4]; 96.3% in [5]; 73.5% in experiment [6]. The growth in [7] was 69.1%; in experiment [8], 79.5%; in [9], 28.2%; in [10], 4.56% (active); in experiment [11] it was 89.1%; in experiment [12] it was 57.8%. Further, the growth in [13] was 105%; in [14], 93.9%; in [15] it was 73.7%; in experiment [17], 74%; in [18], 90.4%.
With `O=[N+]([O-])c1ccc(Sc2cccc[n+]2[O-])c2nonc12`, the growth was 92.9% in experiment [1]; 98.2% in [2]; 93.6% in experiment [3]; 49.1% in experiment [4]; 133% in experiment [5]; 95.4% in [6]. Moreover, the growth is 102% in experiment [7]; 113% in experiment [8]; -18.8% (active) in experiment [9]; 1.31% (active) in [19]; -12.2% (active) in experiment [20]; 82.5% in experiment [11]. The growth is 120% in experiment [12]; 40.9% in [13]; 108% in experiment [14]; 6.59% (active) in experiment [15]; -8.18% (active) in experiment [16]; 24.8% in [17].
